Results filed as inconclusive are left out. Unmarked numbers belong to inactive results. Activity calls are given as the source filed them. The call rests on the fitted dose curve; in most records, active means well fitted cell-killing curve with a large enough effect; inconclusive means small, poorly fitted or top-dose-only effect, or effect the other way; inactive means no such curve, though single readings can be large or run the other way.
Experiments:
[1] = Viability qHTS for spleen associated tyrosine kinase inhibitor (SYKi) naive MV4-11 cells (AID 1963823); further: nearly all actives have a fitted effect of over 40% in size
Method in brief: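 qHTS, SYK inhibitor-naive MV4-11; 500 cells/well; 72 hr compound exposure, 37 C; CellTiter-Glo added, 10 min RT; luminescence read.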

[2] = Viability qHTS for spleen associated tyrosine kinase inhibitor (SYKi) drug resistant MV4-11 cells (AID 1963824); further: nearly all actives have a fitted effect of over 35% in size
Method in brief: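 CellTiter-Glo luminescence, read 10 min after reagent addition, reports viability after a 72 hr compound exposure. Cells are an MV4-11 line made resistant to SYK inhibition, seeded at 500 per well onto compound-containing plates.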
Potency means the concentration at half of the fitted maximal effect.

SMILES | Potency [1] | Potency [2] | viability (% of control) [1] | viability, % of control [2]
COc1ccc(CCc2nc3cc(-c4c(C)noc4C)ccc3n2C[C@H](C)N2CCOCC2)cc1Cl | 7.31 µM (active) | 5.8 µM (active) | – | –
CCC(C)CNCC(=O)N1CCc2sccc2C1COc1cccc(C)c1 (stereo not given) | 9.2 µM (active) | 9.2 µM (active) | – | –
C=C(C(=O)O)C1CCC2(C)CCC(O)C(C)(O)C2C1 (stereo not given) | inactive | inactive | – | –
Cc1ccc(S(=O)(=O)c2ccc([N+](=O)[O-])o2)cc1 | 0.461 µM (active) | 0.411 µM (active) | – | –
CCN(CC)C(C)CN1c2ccccc2Sc2ccccc21 (stereo not given) | inactive | inactive | – | –
O=C1COc2nccc(-c3ccccc3F)c2CN1Cc1cc(C(F)(F)F)cc(C(F)(F)F)c1 | 11.6 µM (active) | 16.4 µM (active) | – | –
C/C=C(\C)C(=O)OC[C@H]1O[C@@H](O[C@H]2[C@@H](O[C@H]3O[C@H](CO)[C@@H](O)[C@H](O)[C@H]3O[C@@H]3O[C@H](CO)[C@@H](O)[C@H](O)[C@H]3O)O[C@H](COC(=O)/C(C)=C/C)[C@@H](O)[C@@H]2O)[C@H](O)[C@@H](O)[C@@H]1O | – | – | 81.8% [at 9.25 µM] | 79.8% [at 9.25 µM]
CC(N)C1CCC(C(=O)Nc2ccncc2)CC1 (stereo not given) | inactive | inactive | – | –
CC[C@@H]1C[C@]1(NC(=O)[C@@H]1C[C@@H]2CN1C(=O)[C@H](C(C)(C)C)NC(=O)OCC(C)(C)CCCCc1cccc3c1CN(C3)C(=O)O2)C(=O)NS(=O)(=O)C1CC1 | 20.6 µM (active) | 18.4 µM (active) | – | –
CC12CCC3c4ccc(OC5OC(C(=O)O)C(O)C(O)C5O)cc4CCC3C1CCC2O (stereo not given) | inactive | inactive | – | –

Source: PubChem BioAssay (NCATS)
